High-throughput results deposited in PubChem BioAssay by The Scripps Research Institute Molecular Screening Center.
DAX1 inh-1 = inhibits human nuclear receptor DAX1 | actives 0.99% (n = 340,000) | AID 504766 | inhibition, % at 6.75 µM | HEK293 Gal4-DAX1 luciferase reporter, luminescence | P51843;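 active = inhibition above the mean over all tested compounds plus 3 SD, cut at about 4.2% in these data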;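 also: 0% = DAX1-transfected cells with DMSO and 100% = empty-vector control cells with DMSO; inhibition shows as a rise in luminescence from relieved DAX1 repression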
Target sequence (P51843 207-470 limits assumed): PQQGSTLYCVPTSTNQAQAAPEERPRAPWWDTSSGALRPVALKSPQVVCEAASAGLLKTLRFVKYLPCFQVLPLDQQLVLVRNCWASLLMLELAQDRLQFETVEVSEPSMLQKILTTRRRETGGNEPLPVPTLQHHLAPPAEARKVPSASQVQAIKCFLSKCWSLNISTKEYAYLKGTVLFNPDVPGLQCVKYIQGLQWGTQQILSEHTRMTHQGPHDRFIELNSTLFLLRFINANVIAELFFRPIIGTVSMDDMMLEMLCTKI
DAX1 inh-2 = DAX1 (NR0B1) inhibition, primary screen; HEK293T StAR-luciferase reporter, SF-1/DAX-1 repression relief; inhibition, % at 6.8 µM; actives 1.1% (n = 370,000); AID 652010;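 active = inhibition above the mean over all tested compounds plus 3 SD, cut at about 3.6% in these data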;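 also: 0% = DAX-1 cells with DMSO and 100% = cells lacking DAX-1 with DMSO; higher inhibition means more luminescence from relief of DAX-1 repression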
ssDAF12 agonist = activates DAF-12 receptor from parasite S. stercoralis | HEK293 ssDAF-12/GRIP1 lit1-tk-luc reporter, luminescence; % of 3 µM dafachronic acid response | activation, % at 6.8 µM | actives 1% (n = 370,000) | AID 652126;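 active = activation above the mean over all tested compounds plus 3 SD, cut at about 0.9% in these data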;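 also: 0% = DMSO-only wells and 100% = 3 µM delta7-dafachronic acid wells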
hgDAF12 agonist = agonists of H. glycines DAF-12 nuclear receptor; actives 1.8% (n = 370,000); HEK293 GAL4-hgDAF12 UAS-luciferase reporter, agonist luminescence; normalized to butyrate control; AID 687014; activation, % at 6.8 µM;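 active = activation above a cutoff set at the mean of all screened compounds plus 3 SD, cut at about 10% in these data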;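 also: 0% = DMSO wells and 100% = sodium butyrate wells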
hcDAF-12 act = activators of H. contortus DAF-12 nuclear receptor; HEK293 hcDAF-12 lit1-tk-luc reporter, luminescence; 0% DMSO, 100% Δ7-dafachronic acid; activation, % at 6.8 µM; actives 1.4% (n = 370,000); AID 652067;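 active = activation above the mean of all tested compounds plus 3 SD, cut at about 5.5% in these data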;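 also: 100% = response to 3 µM Δ7-dafachronic acid high control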
DAX1 inh confirm = NR0B1 (human) inhibition, confirmation; HEK293T StAR-promoter luciferase reporter, SF-1/DAX-1 repression; inhibition, % at 6.8 µM; shares compounds with DAX1 inh-2; actives 87% (n = 2,400);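 active = inhibition above the average of every tested compound plus 3 SD, cut at about 3.8% in these data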;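 also: 0% = DAX-1 cells with DMSO and 100% = no DAX-1 control cells with DMSO; active compounds raise luminescence by relieving repression of the StAR reporter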
SF1 AF2mut Luc = counter-screen for DAX1 inhibitors: nonselective inhibitors with SF-1 AF2 mutant | shares compounds with DAX1 inh-2 | HEK293 StAR-luciferase, luminescence | inhibition, % at 6.8 µM | actives 78% (n = 2,400);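 active = inhibition above the mean of all tested compounds plus 3 SD, cut at about 3% in these data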;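 also: 0% = DAX-1 transfected cells with DMSO and 100% = cells without DAX-1 with DMSO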
LXR ag = counter-screen for hcDAF-12 agonists: agonists of human LXR-beta | shares compounds with hcDAF-12 act | HEK293 Gal4-LXR tk-luc reporter, luminescence, 24 h; normalized: DMSO 0%, positive control 100% | activation, % at 6.8 µM | 3,400 tested, under 10 active | AID 743027;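 active = mean percent activation of the reporter above a cutoff set as the average over tested compounds plus their standard deviation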
hcDAF12 conf = hcDAF-12 agonism, confirmation assay. shares compounds with hcDAF-12 act. HEK293 hcDAF-12 lit1-tk-luc reporter, luminescence; % of Δ7-dafachronic acid response. activation, % at 6.8 µM. actives 61% (n = 3,400);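 active = mean activation across triplicate tests above the threshold derived from the earlier primary screen, cut at about 5.5% in these data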;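 also: 0% = DMSO only wells and 100% = 3 µM Δ7-dafachronic acid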
hgDAF12 ag = confirmation of H. glycines DAF-12 agonists. shares compounds with hgDAF12 agonist. HEK293 GAL4-hgDAF12 luciferase reporter, agonist mode; percent of butyrate response. activation, % at 6.8 µM. actives 80% (n = 3,300);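 active = mean activation over triplicate wells above the hit cutoff derived from the earlier primary screen, cut at about 11% in these data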;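 also: 0% = DMSO low control and 100% = 2 mM sodium butyrate high control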
LXR ag 2 = counter-screen for DAF-12 agonists: agonists of human LXR-beta | shares compounds with hgDAF12 agonist | 3,300 tested, under 10 active | activation, % at 6.8 µM | HEK293 Gal4-LXR luciferase reporter, 24 h | AID 743051;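 active = mean activation of the triplicate above a set limit carried over from the primary screen, none filed active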
Starred values were filed as active, the others as inactive; x = no result given. Most compounds without a hit are left out; they make up all but 4.1% or so of the library.

SMILES	DAX1 inh-1	DAX1 inh-2	ssDAF12 agonist	hgDAF12 agonist	hcDAF-12 act	DAX1 inh confirm	SF1 AF2mut Luc	LXR ag	hcDAF12 conf	hgDAF12 ag	LXR ag 2
O=C(Nc1ccc2c(c1)OCO2)c1cc(Cl)ccn1	2	6.5*	0	16*	5	12*	5.3*	x	x	17*	1
COc1ccc(CNS(=O)(=O)CC2NCCc3ccccc32)cc1 (configuration not stated)	x	0	-1	1	-2	x	x	x	x	x	x
O=C(CCc1nc2ccccc2s1)NCc1ccccc1F	0	0	-1	-2	2	x	x	x	x	x	x
Cc1ccc(-c2nnc(SCC(=O)NNC(=S)Nc3ccccc3)n2C2CCCCC2)cc1	x	0	-1	0	-2	x	x	x	x	x	x
CC(=O)C1=C(O)C(=O)N(c2ccc(Br)cc2)C1c1ccccc1[N+](=O)[O-] (configuration not stated)	-1	0	1	1	4	x	x	x	x	x	x
CC1C2CC(C/C2=N/NC(=O)c2cccs2)C1(C)C (configuration not stated)	3	5.0*	0	13*	3	1	1	x	x	0	0
COC(=O)c1c(NC(C)=O)sc(C(=O)Nc2ccccc2)c1C	1	2	-2	7	0	x	x	x	x	x	x
Cc1cc(NC(=O)CCC(=O)N(c2cccc(F)c2)C(C(=O)NC2CCCC2)c2ccc(C)o2)no1 (configuration not stated)	2	0	-2	-1	-3	x	x	x	x	x	x
O=C(Nc1ccc(SC(F)F)cc1)C1=COCCO1	1	4.9*	1	15*	4	13*	6.8*	x	x	14*	1
O=C(Nc1nc2c(s1)CCCC2)c1ccc2ncsc2c1	0	8.0*	1.0*	16*	6.2*	10*	3.2*	x	x	12*	1
Cc1cn(C2CC(O)C(CO)O2)c(=O)n(Cc2ccccc2)c1=O (configuration not stated)	1	-1	-2	5	-2	x	x	x	x	x	x
Cc1noc(C)c1COC(=O)C1CCN(S(=O)(=O)c2ccc(F)cc2)CC1	0	-1	0	1	-1	x	x	x	x	x	x
C/C(=N\NC(=O)c1cccc(F)c1)c1ccc(NC(=O)Cc2ccccc2)cc1	-1	7.0*	0	14*	6.4*	1	2	x	x	6	0
COc1ccc(-c2cn3nc(SCC(=O)NCC4CCCO4)ccc3n2)cc1 (configuration not stated)	0	13*	0	14*	5	8.5*	4.0*	x	x	15*	1
Cn1c(/N=C(\N)c2ccccc2)nc2ccccc21	4.5*	8.4*	1.7*	21*	14*	13*	9.9*	1	17*	20*	1
Cc1ccc(-c2cnc3cc(C)nn3c2)cc1	-1	9.7*	0	18*	5.9*	11*	5.2*	x	x	12*	1
Cc1ccccc1N1CCN(CC(=O)Nc2nccs2)CC1	0	0	-1	-2	-2	x	x	x	x	x	x
COc1ccc(NC(=O)c2cc(C)nn2-c2ccccc2)cc1	0	0	-1	8	-1	x	x	x	x	x	x
O=C(NCCCN1CCc2ccccc2C1)C1CCN(S(=O)(=O)N2CCC3(CC2)OCCO3)CC1	1	0	-1	-1	-1	x	x	x	x	x	x
CCc1nnc(NC(=O)c2sc3nc4c(cc3c2N)CCCCC4)s1	3	5.0*	0	16*	6.7*	12*	7.8*	1	6.5*	14*	1
O=C(c1ccc(Cl)cc1)c1cnc(-c2ccc(Cl)cc2)s1	0	0	-1	1	0	x	x	x	x	x	x
Cn1nnc2cc(NC(=O)Nc3ccccc3F)ccc21	2	7.4*	0	15*	4	9.8*	4.4*	x	x	14*	1
COc1ccccc1NC(=O)CSc1nnc(-c2ccc(C)cc2)o1	1	6.3*	0	14*	4	15*	8.3*	x	x	17*	1
COc1cc(-n2c(C)nc3cc(C(=O)N4CCN(C(C)=O)CC4)ccc32)cc(OC)c1OC	x	0	-1	-2	-2	x	x	x	x	x	x
O=C1CC2c3cc(Br)ccc3CCN2C(=O)CN1Cc1ccccc1 (configuration not stated)	x	0	-1	-2	-2	x	x	x	x	x	x
SMILES	DAX1 inh-1	DAX1 inh-2	ssDAF12 agonist	hgDAF12 agonist	hcDAF-12 act	DAX1 inh confirm	SF1 AF2mut Luc	LXR ag	hcDAF12 conf	hgDAF12 ag	LXR ag 2
O=C(/C=C/c1ccccc1)Nc1scc(-c2ccccc2)c1C(=O)O	3	5.1*	0	15*	4	8.9*	8.6*	x	x	11*	1
CC(C)(C)NC(=O)C(c1ccncc1)n1c(-c2ccc(C(F)(F)F)cc2)nc2ccccc21 (configuration not stated)	x	11*	1.4*	17*	9.2*	11*	7.9*	1	5	17*	1
Cc1nc(-c2ccccc2)sc1-c1ccn[nH]1	3	9.2*	0	14*	8.8*	16*	10*	1	6	17*	1
COCCNC(=O)/C(C#N)=C/c1ccc(SC)cc1	x	0	-1	4	-2	x	x	x	x	x	x
CC1=CC(c2ccccc2)=Nc2ccc(C)cc2N1	0	5.9*	3.5*	19*	13*	15*	8.7*	2	9.6*	19*	1
CCOC(=O)c1ccc2c(c1)sc(=NC(=O)c1ccco1)n2CCOC	0	-1	-2	0	-3	x	x	x	x	x	x
CC(/C=N/Nc1nc2ccccc2[nH]1)=C\c1ccccc1	2	6.9*	1.5*	21*	8.8*	18*	7.0*	2	6.6*	23*	1
Cc1ccc(-c2nc3ccc(C)cn3c2Cc2ccccn2)cc1	x	5.8*	0	14*	3	10*	4.5*	x	x	5	1
Cc1ccnc(NC(=O)c2cccc3ccccc23)c1	0	2	-1	5	1	x	x	x	x	x	x
